Reference: PubChem BioAssay (NCI)
The panel holds about 83,000 compounds, 20% with a hit somewhere; the sample as a whole holds those more often.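 Plates (96-well) were seeded with cells, treated with compound at one concentration, and incubated for 48 hours before percent growth was determined.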 Values without a mark were called inactive. Activity calls are given as the source filed them. The calls were made as follows: active = growth percent below 10; inactive = the rest.

Test system: K-562 leukemia
Test: NCI-60 one-dose screen, 48 h (100 = growth as untreated, 0 = no growth, -100 = all killed)
Conditions: 10 µM unless noted

Structure (SMILES)	growth
Cn1c2ccccc2c2c3c(c4c5cc(Br)ccc5n(C)c4c21)C(=O)N(O)C3=O	10.4%
c1ccc2cc(Cn3cc(CSc4nc5ccccc5s4)nn3)ccc2c1	97.4%
COCCn1cc(-c2nc(-c3cc4cccnc4n3C)cs2)c2ccccc21	20%
COc1ccc(C2[C@@H](Cl)C(=O)N2c2cc(OC)c(OC)c(OC)c2)cc1Cl (stereo not given in full)	5.8% (active)
N#Cc1nn(-c2cc(=O)[nH]c3ccc(Br)cc23)c(N)c1C#N	-12.4% (active)
CC1=C2CC/C(C)=C/CC[C@]3(C)O[C@H]3CC/C(C)=C/[C@H]2OC1	87.5%
CN(C)CCCn1c2c(c3cnccc3c1=O)C(=O)c1ccccc1-2	3.18% (active)
CN1CCOCCN(C)Cc2ccc3ccc(cc3c2)CN(C)CCOCCN(C)Cc2ccc3ccc(cc3c2)C1	-10.3% (active)
COc1ccc2c(O)c(/C=C3\N=Nc4ncccc43)oc2c1C[C@@H]1CCNC[C@H]1F	-26.4% (active)
COc1cc(/C=C2\C(=O)N(CCCOc3cc(O)c4c(=O)cc(-c5ccccc5)oc4c3)c3ccccc32)cc(OC)c1O	21.2%
Cc1ccc(S(=O)(=O)c2nc(-c3ccccc3)oc2SCC(N)=O)cc1	88.2%
C=CN(C(=O)N1CCN(c2cc3c(cc2F)c(=O)c(C(=O)O)cn3C2CC2)CC1)c1nc(-c2ccccc2)cs1	94.8%
Cc1ccc(NC(=O)c2sc3nc(C)c(C(O)c4ccccc4)cc3c2N)cc1 (stereo not given)	6.23% (active)
Nc1c(Br)cc2c(c1Br)Cc1cc([N+](=O)[O-])ccc1-2	69.5%
Cn1cc(-c2nc3c(F)cc4[nH]ncc4c3c3c2CCCC3)c(C(F)(F)F)n1	19.3%
CCCCCc1ccc(S(=O)(=O)Nc2ccc3nc(N)oc3c2)cc1	27.9%
Nc1ncnc2c1N=C(c1ccc(F)cc1)CC(c1cccc(Nc3ccnc4cc(Cl)ccc34)c1)N2 (stereo not given)	26.7%
CCOC(=O)c1[nH]cc2c1CCc1sc(Nc3ccccn3)nc1-2	59.5%
C=C(C)[C@@H]1CC[C@]2(CO)CC[C@]3(C)[C@H](CC[C@@H]4[C@@](C)(CCCN)[C@H](C(=C)C)CC[C@]43C)[C@@H]12	-5.14% (active)
CCN1C(=O)N(c2ccccc2)C2NC(=S)N(/N=C/C=C/c3ccccc3OC)C21 (stereo not given)	9.41% (active)

Structure (SMILES)	growth
CN1c2ccccc2S(=O)(=O)n2c(SCC(=O)Nc3nc4ccc(F)cc4s3)nnc21	116%
Clc1ccc(Nc2nnc(CNc3ccccc3)c3ccccc23)cc1	5.39% (active)
N#C/C(=C\c1ccc(-c2cccc(Cl)c2)o1)C(=O)Nc1ncc(Cc2ccc(Cl)cc2)s1	80.6%
CN(C)CCC(CCN(C)C)(C(=O)O)c1ccccc1	98.1%
CC1(C)CC[C@]23CC[C@]4(C)[C@H](CC[C@@H]5[C@@]6(C)C/C(=C/O)C(=O)C(C)(C)[C@@H]6CC[C@]54C)[C@H]2[C@H]1OC3	105%
CN(C)C1CN(C(=O)c2cc(-c3ccc4ncnc(N5CCc6cc(F)c(Cl)cc65)c4c3)cnc2N)C1	23.8%
Cc1[nH]n(-c2cccc(Cl)c2)c(=O)c1/C=C1\C=c2ccccc2=CC1=O	99.1%
COCCn1cc(-c2csc(-c3c[nH]c4ccccc34)n2)c2cccnc21	18.1%
COC(=O)c1c2c(c[n+]([O-])c1C)C(=O)C=C(NCc1ccccc1)C2=O	-29% (active)
ClC(Cl)c1nc(-c2ccccc2)n2nc(-c3ccccc3)cc2n1	31.2%
CN(C)c1ccc([C@@H](C(=O)Nc2cccc([N+](=O)[O-])c2)N(C(=O)c2cc3ccccc3[nH]2)c2cccc([N+](=O)[O-])c2)cc1	100%
CC(C)(Sc1cc(C(C)(C)C)c(O)c(C(C)(C)C)c1)Sc1cc(C(C)(C)C)c(OC(=O)CCC(=O)O)c(C(C)(C)C)c1	69.4%
COc1cc(C=C2C(=O)NC(=S)NC2=O)cc(CN2CCCC2)c1O	108%
Cc1cc(C)c2c(c1)N(C)c1ncnc(-n3c(C)nc4cc(C)ccc43)c1CC2C (stereo not given)	12.4%
Brc1ccc(Nc2nc(Nc3cnc4ccccc4c3)c3[nH]cnc3n2)cc1	79.7%
COc1cc(C[C@H]2COc3cc(O)cc(O)c3C2=O)ccc1O	9.86% (active)
CC(=O)c1c(Nc2cccc(F)c2)[nH]c2c(Cl)cc(Cl)c(Cl)c2c1=O	7.81% (active)
COC12C=C/C(=C(/C(=O)OCc3csc(SC)n3)C(=O)CCCCCCCCC3(OC)C=C/C(=C(/C(=O)OCc4cnc(SC)s4)C(=O)CCCCCCCC1)O3)O2 (stereo not given)	25.3%
COC12C=C/C(=C(/C(=O)OCCSc3ccnn3C)C(=O)CCCCCCCCC3(OC)C=C/C(=C(/C(=O)OCCSc4ccnn4C)C(=O)CCCCCCCC1)O3)O2	1.16% (active)
O=C(/C=C/C12c3ccccc3C(c3ccccc31)C1C(=O)NC(=O)C12)c1ccco1 (stereo not given)	12.9%
